From PubChem
Only some compounds are listed: those with a hit (about 4.1% of all), similar ones and a draw of the others.
Shn3 inh set2: Schnurri-3 reporter inhibition in Clone20 osteoblasts; Clone20 osteoblast Shn3 3'UTR firefly luciferase, 24 h; 360,000 compounds, 0.52% hits; inhibition, % at 12.5 µM; AID 588674;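 active means mean inhibition of at least 75% with every replicate also reaching 75%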;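 further: 0% = median of neutral control wells and 100% = pilot-screen positive control compound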
TWEAK-Fn14 inh: blocks TWEAK-Fn14 interaction in a reporter cell assay; TWEAK-stimulated Fn14 reporter cells, luciferase luminescence, 8 h; inhibition, % at 10 µM; 360,000 compounds, 2% hits; AID 1159606; in the data active means inhibition above about 50%
TROY NFkB inh: inhibitors of TROY-dependent NF-kB signaling. 360,000 compounds, 0.98% hits. AID 1347056. inhibition, % at 10 µM. Q293 LMP1-TROYcd NF-kB luciferase reporter, 4 h;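 active means compounds whose plate-normalised and pattern-corrected inhibition of the luciferase reporter signal at the single screening dose is 50% or more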
Peg3 promoter: Peg3 promoter activity inhibition; HeLa PEG-Prom luciferase reporter, luminescence, overnight; inhibition, % at 20 µM; 360,000 compounds, 1.7% hits; AID 588405;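 active means inhibition of at least 50% at 20 µM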
TRPM1 prom inh: inhibitors of MITF-driven TRPM1 promoter in melanoma cells. 330,000 compounds, 0.83% hits. inhibition, % at 12.5 µM. AID 488899. SK-MEL-5 TRPM1 promoter luciferase, 24 h;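 active means mean inhibition across replicates of 60% or more, whatever share of single replicates reaches that level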
LMP1 NFkB inh: reduces LMP1-driven NF-kappaB luciferase signal; LMP1-induced NF-kappaB luciferase reporter cells, luminescence; inhibition, % at 12.5 µM; 350,000 compounds, 0.69% hits; AID 504558; in the data active means inhibition above about 41%;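 further: 0% = neutral control wells and 100% = reference inhibitor control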
An asterisk follows results filed as active.

`O=C(Cc1cccs1)N/N=C/C(Br)=C/c1ccccc1` gave Shn3 inh set2 12.1, TWEAK-Fn14 inh -38.2, TROY NFkB inh -57.0, Peg3 promoter -215.6, TRPM1 prom inh -109.7 and LMP1 NFkB inh -24.3.
Screening Cc1noc(C)c1COc1ccccc1C(=O)N(C)Cc1ccc(C(C)(C)C)cc1 returned Shn3 inh set2 73.2, TWEAK-Fn14 inh 22.3, TROY NFkB inh 44.2, Peg3 promoter 16.0, TRPM1 prom inh 13.0 and LMP1 NFkB inh 10.3.
Screening Cc1c(C)c2cc(Cl)c(OCC(=O)Nc3ccccn3)cc2oc1=O returned Shn3 inh set2 -0.8, TWEAK-Fn14 inh -19.5, TROY NFkB inh -6.3, Peg3 promoter -49.2 and LMP1 NFkB inh -7.2.
`CC(Oc1ccccc1)C(=O)NC1C(=O)N2C1SC(C)(C)C2C(=O)O` (stereo unspecified) gave Shn3 inh set2 20.1, TWEAK-Fn14 inh -1.9, TROY NFkB inh 4.0, Peg3 promoter -5.8, TRPM1 prom inh 10.2 and LMP1 NFkB inh 9.2.
For N#CCOc1ccccc1CNC[C@H]1O[C@@H](n2cnc3c(=O)[nH]c(N)nc32)[C@H](O)[C@@H]1O the results were Shn3 inh set2 6.1, TWEAK-Fn14 inh -7.6, TROY NFkB inh 16.4 and Peg3 promoter -1.9.
O=C(CCNS(=O)(=O)c1ccc(OC(F)(F)F)cc1)N1CCCC1 was read as Shn3 inh set2 -6.4, TWEAK-Fn14 inh -14.3, TROY NFkB inh 4.0, Peg3 promoter 10.6, TRPM1 prom inh -1.3 and LMP1 NFkB inh -5.7.
Screening CN=c1scc(C)n1/N=C/c1ccc(O)cc1 returned Shn3 inh set2 -47.5, TWEAK-Fn14 inh -7.1, TROY NFkB inh 58.5*, Peg3 promoter -251.1, TRPM1 prom inh -44.1 and LMP1 NFkB inh -5.9.
For COC(=O)c1ccccc1NC(=S)NC(=O)c1ccc2ccccc2c1 the results were Shn3 inh set2 5.7, TWEAK-Fn14 inh 6.4, TROY NFkB inh -2.1, Peg3 promoter -10.8, TRPM1 prom inh -9.1 and LMP1 NFkB inh -9.5.
For Cn1c2ccccc2c(=O)c2c(=O)n(C3CCCCC3)c(-c3ccco3)nc21 the results were Shn3 inh set2 1.8, TWEAK-Fn14 inh -39.5, TROY NFkB inh -30.7, Peg3 promoter 0.5, TRPM1 prom inh 70.4* and LMP1 NFkB inh -3.2.
Screening CCOC(=O)CC(=O)CSc1nc2sc(C)cc2c(=O)n1Cc1ccco1 returned Shn3 inh set2 11.0, TWEAK-Fn14 inh -7.8, TROY NFkB inh 7.2, Peg3 promoter 3.8, TRPM1 prom inh 13.0 and LMP1 NFkB inh 6.8.
Cn1cnc([N+](=O)[O-])c1Oc1cccc2ccccc12 was read as Shn3 inh set2 -13.0, TWEAK-Fn14 inh 50.4*, TROY NFkB inh 25.9, Peg3 promoter 0.0, TRPM1 prom inh 49.2 and LMP1 NFkB inh -8.8.
COc1ccc2[nH]c(C)c(CCN(Cc3cccs3)C(=S)Nc3ccccc3)c2c1 was read as Shn3 inh set2 59.9, TWEAK-Fn14 inh 7.6, TROY NFkB inh -12.5, Peg3 promoter -3.0, TRPM1 prom inh 7.7 and LMP1 NFkB inh -10.4.
`CCOc1ccccc1/C=C/c1onc(C)c1S(=O)(=O)N1CCC(C(=O)N(CC)CC)CC1` gave Shn3 inh set2 -2.9, TWEAK-Fn14 inh -7.7, TROY NFkB inh 2.4, Peg3 promoter 19.3, TRPM1 prom inh 3.0 and LMP1 NFkB inh 59.9*.
For O=C(Nc1ccc2c(c1)C(=O)NC2=O)c1ccc2ncsc2c1 the results were Shn3 inh set2 -90.0, TWEAK-Fn14 inh -38.5, TROY NFkB inh -21.6, Peg3 promoter -124.4, TRPM1 prom inh -30.2 and LMP1 NFkB inh -16.0.
CN(C)c1ccc(/C=N/NC(=O)c2ccccn2)cc1 was read as Shn3 inh set2 12.6, TWEAK-Fn14 inh -13.9, TROY NFkB inh 31.3, Peg3 promoter 8.8, TRPM1 prom inh 13.3 and LMP1 NFkB inh 37.3.
Screening CSc1nnc(NC(=O)c2nc(S(=O)(=O)Cc3ccccc3F)ncc2Cl)s1 returned Shn3 inh set2 96.3*, TWEAK-Fn14 inh 97.2*, TROY NFkB inh 7.3, Peg3 promoter 105.9*, TRPM1 prom inh 75.0* and LMP1 NFkB inh 12.8.
For O=C(CSCc1ccccc1)NNC(=S)Nc1cccc(Cl)c1Cl the results were Shn3 inh set2 -27.9, TWEAK-Fn14 inh 63.6*, Peg3 promoter -58.6, TRPM1 prom inh 9.8 and LMP1 NFkB inh -3.7.
Screening COc1ccc(NC(=O)c2cc3cccc(OC)c3oc2=Nc2ccc(C(=O)O)cc2)cc1OC returned Shn3 inh set2 17.6, TWEAK-Fn14 inh 82.6*, TROY NFkB inh 46.4, Peg3 promoter 17.5, TRPM1 prom inh -62.2 and LMP1 NFkB inh -10.9.
`Cn1c(=O)[nH]c(=O)c2c1nc(N1CCCCC1)n2CCSc1nc2ccccc2o1` gave Shn3 inh set2 -10.8, TWEAK-Fn14 inh -2.1, TROY NFkB inh 9.3, Peg3 promoter 22.4 and LMP1 NFkB inh 1.2.
Screening CC1(Cc2ccc(F)cc2)C(=O)Nc2ccc(-c3cccnc3)cc21 (stereo unspecified) returned Shn3 inh set2 30.8, TWEAK-Fn14 inh 64.4*, TROY NFkB inh 24.7 and Peg3 promoter 13.7.
`CC1Cc2ccccc2N1C(=O)c1cc2c(=O)n3ccccc3nc2n1C` (stereo unspecified) gave Shn3 inh set2 5.8, TWEAK-Fn14 inh 53.5*, TROY NFkB inh -14.4, Peg3 promoter 46.1, TRPM1 prom inh -7.5 and LMP1 NFkB inh -0.3.
Screening N/C(=N\OC(=O)c1cccc(C(F)(F)F)c1)c1cnccn1 returned Shn3 inh set2 -61.9, TWEAK-Fn14 inh -15.4, TROY NFkB inh -87.5, Peg3 promoter -170.3, TRPM1 prom inh -72.8 and LMP1 NFkB inh -26.2.
CC(C(=O)N=Nc1c(O)[nH]c2ccccc12)n1cnc2ccccc2c1=O (stereo unspecified) was read as Shn3 inh set2 -3.8, TWEAK-Fn14 inh 6.4, TROY NFkB inh 23.4, Peg3 promoter -7.6, TRPM1 prom inh 18.9 and LMP1 NFkB inh 61.3*.
Screening COc1ccc(NCC(O)COc2ccc(C(C)(C)C)cc2)cc1 (stereo unspecified) returned Shn3 inh set2 24.7, TWEAK-Fn14 inh 3.5, TROY NFkB inh -21.1, Peg3 promoter -3.5, TRPM1 prom inh 8.2 and LMP1 NFkB inh 42.6*.
`CN(C)CCCNc1ccc(-c2cc(Nc3cccc(Cl)c3)ncn2)cn1` gave Shn3 inh set2 -28.6, TWEAK-Fn14 inh -27.8, TROY NFkB inh -25.0, Peg3 promoter 8.4, TRPM1 prom inh 4.5 and LMP1 NFkB inh -3.5.
For Cc1nnn(-c2nonc2N)c1C(=O)N/N=C/c1cccc2ccccc12 the results were Shn3 inh set2 9.3, TWEAK-Fn14 inh -34.0, TROY NFkB inh -8.2, Peg3 promoter 52.2*, TRPM1 prom inh -2.1 and LMP1 NFkB inh 6.2.
For CCN(Cc1ccc(OC)c(F)c1)C(=O)CCl the results were Shn3 inh set2 15.5, TWEAK-Fn14 inh 13.1, TROY NFkB inh 1.8, Peg3 promoter 40.0, TRPM1 prom inh 74.6* and LMP1 NFkB inh -14.4.
